Experimental data as given in PubChem BioAssay (NCATS).
Results filed as inconclusive are left out. Activity calls are given as the source filed them. Calls follow the shape of the dose curve; as a rule, active = well fitted curve in the direction sought with a large enough effect; inconclusive = small, poorly fitted or top-dose-only effect, or another doubt; inactive = no such curve, though single readings can be large; an effect the other way counts as inactive or inconclusive.

What was measured:
[1] = biological target: Cytochrome P450 2C19 (Homo sapiens) (UniProt P33261); assay: qHTS Assay for Inhibitors and Substrates of Cytochrome P450 2C19 (AID 899); details: recombinant CYP2C19, luciferin-H EGE luminescence; series mostly up to 57.1 µM; also: nearly all actives have a fitted effect of over 60% in size; also: potency is read from the fitted curve at half-maximal effect
Cytochrome P450 2C19 (Homo sapiens), sequence (P33261 whole entry, looked up): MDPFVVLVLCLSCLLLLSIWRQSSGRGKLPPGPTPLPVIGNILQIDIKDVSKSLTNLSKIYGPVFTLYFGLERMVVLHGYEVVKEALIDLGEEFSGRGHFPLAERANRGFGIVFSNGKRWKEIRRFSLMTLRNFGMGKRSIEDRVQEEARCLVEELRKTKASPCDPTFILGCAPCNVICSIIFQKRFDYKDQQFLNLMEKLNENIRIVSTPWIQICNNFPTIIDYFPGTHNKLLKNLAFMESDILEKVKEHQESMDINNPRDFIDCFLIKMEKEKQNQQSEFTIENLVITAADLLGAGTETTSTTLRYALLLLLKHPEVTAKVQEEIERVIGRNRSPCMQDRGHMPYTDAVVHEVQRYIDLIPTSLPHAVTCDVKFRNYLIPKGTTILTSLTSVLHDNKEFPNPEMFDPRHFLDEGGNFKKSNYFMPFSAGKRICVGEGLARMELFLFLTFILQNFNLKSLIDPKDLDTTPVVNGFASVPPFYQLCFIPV
In short: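 Reactions contain 5nM enzyme, 10uM Luciferin-H EGE (KM) and 50mM KPO4; compound preincubates 10 min at 37C, NADPH regeneration starts turnover for 60 min. Luminescence after detection reagent gives activity.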

[2] = biological target: Dual specificity protein kinase CLK4 (Homo sapiens) (UniProt Q9HAZ1); assay: qHTS Assay for Inhibitors of CDC-like Kinase 4 (Kinase-Glo Assay) (AID 1770); details: recombinant Clk4, Kinase-Glo ATP depletion luminescence; series mostly up to 66.7 µM; also: nearly all actives have a fitted effect of over 65% in size
Dual specificity protein kinase CLK4 (Homo sapiens), sequence (Q9HAZ1 whole entry, looked up): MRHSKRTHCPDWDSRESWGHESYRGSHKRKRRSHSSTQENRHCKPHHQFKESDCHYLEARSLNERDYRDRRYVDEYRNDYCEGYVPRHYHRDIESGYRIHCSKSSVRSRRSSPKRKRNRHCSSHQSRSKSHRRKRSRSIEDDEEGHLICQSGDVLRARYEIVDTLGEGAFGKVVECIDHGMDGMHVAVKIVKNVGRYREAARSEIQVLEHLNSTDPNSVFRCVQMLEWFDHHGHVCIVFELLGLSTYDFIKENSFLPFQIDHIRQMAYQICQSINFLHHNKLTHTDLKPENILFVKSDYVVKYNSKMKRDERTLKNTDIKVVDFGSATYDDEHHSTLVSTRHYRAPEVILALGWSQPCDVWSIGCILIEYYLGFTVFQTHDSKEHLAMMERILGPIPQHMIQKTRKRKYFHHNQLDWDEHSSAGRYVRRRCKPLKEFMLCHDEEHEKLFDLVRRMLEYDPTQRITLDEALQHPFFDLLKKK
In short: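 Inhibition was judged from remaining ATP, measured by Ultra-Glo luciferase bioluminescence after Clk4 (25 nM) had acted on RS peptide at 1 uM ATP for 4.5 hours, room temperature.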

[3] = biological target: Dual specificity protein kinase CLK4 (Homo sapiens) (UniProt Q9HAZ1); assay: qHTS Assay for Inhibitors of CDC-like Kinase 4 (ADP-Glo Assay) (AID 1771); details: recombinant CLK4, ADP-Glo luminescence; series mostly up to 80 µM; also: nearly all actives have a fitted effect of over 70% in size
In short: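 ADP production was read by ADP-Glo luminescence after residual ATP depletion, following 1 h room-temperature reaction of 25 nM Clk4, 1 uM ATP and 100 uM RS peptide with MgCl2, EGTA, DTT and Triton X-100.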

[4] = biological target: Dual specificity protein kinase CLK4 (Homo sapiens) (UniProt Q9HAZ1); assay: qHTS Assay for Inhibitors of CDC-like Kinase 4 (ADP-FP Assay) (AID 1795); details: Transcreener ADP fluorescence polarization; series mostly up to 50 µM;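 also: recombinant human CLK4 phosphorylating RS repeat peptide at 1 µM ATP; nearly all actives have a fitted effect of over 60% in size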
In short: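 Inhibition of ADP formation by 6.25 nM Clk4 is measured using 1 uM ATP and 100 uM RS repeat peptide over one hour. Produced ADP displaces a fluorescent tracer from antibody, lowering polarization.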

[5] = biological target: Cytochrome P450 3A4 (Homo sapiens) (UniProt P08684); assay: qHTS Assay for Inhibitors and Substrates of Cytochrome P450 3A4 (AID 884); details: recombinant CYP3A4, Luciferin-PPXE luminescence; series mostly up to 57.1 µM; also: nearly all actives have a fitted effect of over 50% in size; also: potency is read from the fitted curve at half-maximal effect
Cytochrome P450 3A4 (Homo sapiens), sequence (P08684 whole entry, looked up): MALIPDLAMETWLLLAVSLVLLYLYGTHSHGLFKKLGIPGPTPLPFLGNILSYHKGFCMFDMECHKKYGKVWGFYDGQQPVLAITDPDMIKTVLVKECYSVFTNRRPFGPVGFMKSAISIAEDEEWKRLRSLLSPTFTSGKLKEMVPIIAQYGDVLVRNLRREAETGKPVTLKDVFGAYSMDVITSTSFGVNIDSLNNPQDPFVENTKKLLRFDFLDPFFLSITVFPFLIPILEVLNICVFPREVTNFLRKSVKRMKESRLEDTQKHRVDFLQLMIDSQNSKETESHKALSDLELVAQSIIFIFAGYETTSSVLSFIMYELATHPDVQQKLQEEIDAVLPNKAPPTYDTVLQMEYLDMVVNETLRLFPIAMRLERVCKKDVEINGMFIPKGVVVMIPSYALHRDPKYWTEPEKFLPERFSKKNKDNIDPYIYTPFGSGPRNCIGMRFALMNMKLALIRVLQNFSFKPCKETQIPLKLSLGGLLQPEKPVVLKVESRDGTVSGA
In short: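 Luminescent readout of luciferin produced by CYP3A4 (20 nM) dealkylation of Luciferin-PPXE, 25 uM (its KM). NADPH-driven reaction ran 60 min at RT after 10 min compound preincubation; data scaled to 57 uM ketoconazole as 100% inhibition.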

[6] = Confirmation and Secondary Assay for Modulators of Hemoglobin Beta Chain Splicing at IVS2 654 locus (AID 910); details: HeLa EGFP-654 splicing reporter, GFP fluorescence, 48 h; series mostly up to 38.3 µM;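 also: HeLa cells stably carrying EGFP split by mutant beta-globin IVS2-654 intron; per-well total GFP intensity by laser scanning cytometry after 2-day treatment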
In short: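 Readout: per-well total peak green fluorescence (488 nm ex, 500–520 nm em) from objects 5–250 µm, reflecting correct splicing of an EGFP-654 reporter. Compounds were applied for 2 days at 37 °C to overnight-plated HeLa EGFP-654 cells; controls were DMSO and 500 nM IVS2-654 PNA.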

[7] = Confirmation and Secondary Assay for Modulators of Hemoglobin Beta Chain Splicing at IVS2 705 locus (AID 930); details: HeLa EGFP-705 splicing reporter, GFP fluorescence, 48 h; series mostly up to 38.3 µM;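 also: HeLa cells stably expressing the EGFP-705 splicing reporter; GFP fluorescence per well restored by corrected splicing of the IVS2-705 intron in EGFP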
In short: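 HeLa IVS2-705 EGFP reporter cells, 500/well, compound 2 d at 37C; correct splicing yields fluorescent EGFP. Control: 500 nM antisense PNA. Read-out: total peak GFP intensity.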

[8] = biological target: ATP-dependent 6-phosphofructokinase (Trypanosoma brucei brucei) (UniProt O15648); assay: qHTS Assay to Find Inhibitors of T. brucei phosphofructokinase: hit validation (AID 492961);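 also: luminescence reports ADP formed as PFK phosphorylates fructose-6-phosphate with ATP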; details: T. brucei PFK, ADP-Glo luminescence; series mostly up to 51.4 µM
ATP-dependent 6-phosphofructokinase (Trypanosoma brucei brucei), sequence (O15648 whole entry, looked up): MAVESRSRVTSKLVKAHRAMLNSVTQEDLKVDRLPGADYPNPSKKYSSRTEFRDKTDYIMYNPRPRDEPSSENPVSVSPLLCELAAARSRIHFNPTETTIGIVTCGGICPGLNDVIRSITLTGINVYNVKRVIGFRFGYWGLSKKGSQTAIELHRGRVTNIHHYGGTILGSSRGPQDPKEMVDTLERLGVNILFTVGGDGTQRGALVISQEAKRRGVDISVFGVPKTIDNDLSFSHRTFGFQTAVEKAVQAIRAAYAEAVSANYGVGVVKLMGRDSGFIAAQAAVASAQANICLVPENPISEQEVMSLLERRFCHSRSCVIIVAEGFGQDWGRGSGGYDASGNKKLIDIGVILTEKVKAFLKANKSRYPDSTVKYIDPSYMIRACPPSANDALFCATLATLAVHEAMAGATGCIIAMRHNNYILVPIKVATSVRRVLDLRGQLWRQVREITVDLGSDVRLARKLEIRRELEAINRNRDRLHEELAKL
In short: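 Measures ADP output of PFK (1.25 nM) at 0.1 mM ATP, 0.5 mM F6P, pH 8.0 TEA buffer with 5 mM MgCl2. No-enzyme wells define full inhibition; uninhibited enzyme wells define zero.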

[9] = system: CP192; assay: qHTS profiling for inhibitors of Plasmodium falciparum proliferation (AID 504749); also: nearly all actives have a fitted effect of over 60% in size; also: potency is read from the fitted curve at half-maximal effect; details: P. falciparum in erythrocytes, SYBR Green DNA, 72 h; series mostly up to 28.7 µM
In short: (§1)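 SYBR Green fluorescence of parasite DNA, read after lysis and overnight dark incubation, measured growth over 72 h in erythrocyte culture at 0.3% parasitemia and 2.5% hematocrit. Data normalised to DMSO and 0.29 uM artemisinin, with plate-drift correction.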

[10] = system: CP194; assay: as above; details: P. falciparum in erythrocytes, SYBR Green DNA, 72 h; series mostly up to 28.7 µM
In short: as §1

[11] = system: CP215; assay: as above; details: P. falciparum in erythrocytes, SYBR Green DNA, 72 h; series mostly up to 28.7 µM
In short: as §1

[12] = system: CP260; assay: as above; details: P. falciparum in erythrocytes, SYBR Green DNA, 72 h; series mostly up to 28.7 µM
In short: as §1

[13] = system: CP291; assay: as above; details: P. falciparum in erythrocytes, SYBR Green DNA, 72 h; series mostly up to 28.7 µM
In short: as §1

[14] = system: CP305; assay: as above; details: P. falciparum in erythrocytes, SYBR Green DNA, 72 h; series mostly up to 28.7 µM
In short: as §1

[15] = system: CP335; assay: as above; details: P. falciparum in erythrocytes, SYBR Green DNA, 72 h; series mostly up to 28.7 µM
In short: as §1

[16] = system: GB4; assay: as above; details: P. falciparum in erythrocytes, SYBR Green DNA, 72 h; series mostly up to 28.7 µM
In short: as §1

[17] = system: JCK; assay: as above; details: P. falciparum in erythrocytes, SYBR Green DNA, 72 h; series mostly up to 28.7 µM
In short: as §1

[18] = system: N140; assay: as above; details: P. falciparum in erythrocytes, SYBR Green DNA, 72 h; series mostly up to 28.7 µM
In short: as §1

[19] = system: PC15; assay: as above; details: P. falciparum in erythrocytes, SYBR Green DNA, 72 h; series mostly up to 28.7 µM
In short: as §1

[20] = qHTS Assay for Identification of Small Molecule Agonists for Thrombopoietin (TPO) Signaling Pathway (AID 917); details: TPO signaling pathway reporter cells, agonist qHTS, stimulated with TPO at its EC50; series mostly up to 38.5 µM
In short: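 Quantitative HTS for pathway activators: compounds were pin-transferred onto IL-3-starved Ba/F3 cells expressing human TPO receptor, TPO was added at its EC50 (26 pM final), and after 24 hrs at 37 C reporter luciferase was measured.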

Measured: Potency

FC(F)(F)c1ccccc1-c1nc(NC2CCNCC2)c2ccccc2n1
inactive: [1] | [2] | [3] | [4]

Cn1c(=O)c(CCc2ccccc2)nc2cnc(OCc3ccccc3)nc21
inactive: [2] | [3] | [4]

O=c1cnc2cnc(N3CCNCC3)nc2n1Cc1ccc(F)cc1
active: [5] 7.94 µM
inactive: [2] | [3] | [4]

Cc1cccc(CNc2ncnc3ccc(-c4ccccc4CN(C)C)cc23)c1
inactive: [6] | [7]

Cc1cccc(CNc2cc(-c3ccccc3CN(C)C)ncn2)c1
inactive: [6] | [7]

OC[C@H]1O[C@@H](n2cnc3c(NCCc4ccccc4)ncnc32)[C@H](O)[C@H]1O
inactive: [5]

COc1ccccc1-c1cncnc1NCCN1CCOCC1
inactive: [6] | [7]

O=c1c(CCc2ccccc2)nc2cnc(N3CCNCC3)nc2n1C1CC1
inactive: [2] | [3] | [4]

CC(C)C[C@H]1C(=O)N2CCCC2[C@]2(O)O[C@](NC(=O)[C@@H]3C=C4c5cccc6[nH]c(Br)c(c56)C[C@H]4N(C)C3)(C(C)C)C(=O)N12 (some centres not stated)
inactive: [8]
active: [9] 16.9 µM | [10] 13.5 µM | [11] 8.49 µM | [12] 1.58 µM | [13] 10.7 µM | [14] 10.7 µM | [15] 3.79 µM | [16] 6.01 µM | [17] 10 µM | [18] 3.16 µM | [19] 7.94 µM

CC(=O)NCCc1ccc(O)c(O)c1
inactive: [20]

CCSC(N)=Nc1ccc(C(F)(F)F)cc1
inactive: [20]

CO[C@H]1/C=C/O[C@@]2(C)Oc3c(C)c(O)c4c(O)c(c(/C=N\N5CCN(C6CCCC6)CC5)c(O)c4c3C2=O)NC(=O)/C(C)=C\C=C\[C@H](C)[C@H](O)[C@@H](C)[C@@H](O)[C@@H](C)[C@H](OC(C)=O)[C@@H]1C
inactive: [8]
active: [9] 4.78 µM | [10] 4.26 µM | [11] 4.26 µM | [12] 1 µM | [13] 4.26 µM | [14] 4.78 µM | [15] 1.35 µM | [16] 1.07 µM | [18] 0.141 µM | [19] 0.794 µM

COc1ccc2c(c1)c(CC(=O)O)c(C)n2Cc1ccc(F)cc1
inactive: [20]

N[C@H](Cc1ccc(O)c(O)c1)C(=O)O
inactive: [12] | [18]

CC(C)(C)[C@]1(O)CCN2CC3c4ccccc4CCc4cccc(c43)[C@@H]2C1 (some centres not stated)
inactive: [8] | [11] | [14] | [17]
active: [15] 10.7 µM | [16] 9.53 µM

CCCC(=O)NCCc1c2n(c3ccc(OC)cc13)Cc1ccccc1-2
inactive: [20]
active: [5] 2.51 µM | [1] 0.398 µM

CN1C[C@H](C(=O)N[C@]2(C)O[C@@]3(O)C4CCCN4C(=O)[C@H](Cc4ccccc4)N3C2=O)C[C@@H]2c3cccc4[nH]cc(c34)C[C@H]21 (some centres not stated)
active: [12] 2 µM | [17] 10 µM | [18] 0.891 µM | [19] 1.12 µM

N#CCCn1c(=O)c(CCc2ccccc2)nc2cnc(Oc3cccc(Cl)c3)nc21
active: [5] 0.794 µM | [1] 6.31 µM

COCCn1c(=O)c(CCc2ccccc2)nc2cnc(OC)nc21
active: [1] 0.794 µM

COc1ccc(CCNC[C@@H](O)c2ccc(O)cc2)cc1OC
not listed: [1] | [2] | [3] | [4] | [5] | [6] | [7] | [20]
inactive: all other assays above
